Laboratory results reported in ChEMBL document CHEMBL3988442, “University of Dundee, Small-Polar-MMV Screening Library” (2021).
Screen size: about 48,000 compounds; about 13,000 (27%) showed an effect of 50% or more. The list shows a part of the results.

tested on: Wolbachia pipientis; test: Anti-Wolbachia Cell-Based Screen; assay type: functional; set-up: scale not given: in the data most compounds retested in dose-response had high values; conditions: 5 µM

Compound | Percent Effect
CC(=O)Nn1ccc2c(nnc3c(-c4ccccc4)cnn32)c1=O | 95.62%
Cn1c(C(=O)NC2CC2)nc2c1CCN(c1ncccn1)C2 | -5.985%
c1cnnc(N2CCC(c3nnc(Cn4ccnc4)n3C3CC3)CC2)c1 | -16.04%
CN(Cc1ccc(F)cc1)C(=O)NCc1nnc2n1CCCCC2 | -12.53%
Cc1n[nH]cc1CNC1(c2ccc(F)cc2)CCCC1 | 2.933%
CN(C)c1cccc(C(=O)Nc2cnn(Cc3ccccn3)c2)c1 | -6.173%
CCOC(=O)NC(=O)CSC(C)c1ccccc1F (stereo not given) | 4.048%
Cc1nc(CN2CCCC(Nc3ncnc4ccccc34)C2)no1 (stereo not given) | -16.22%
CO[C@H]1CCN(S(=O)(=O)c2cn(C)cn2)[C@H]1Cc1ccncc1 | -4.113%
Cc1ncccc1C(=O)Nc1cccc2c1C(=O)NC2 | -1.694%
O=C(O)C(F)(F)F.O=S(=O)(C1CC1)N1CCC2(CCCN(c3ncccn3)C2)C1 (stereo not given) | 97.03%
CN1CCN(S(C)(=O)=O)c2ccc(F)cc21 | -0.158%
O=C(CCc1ccccc1)N1CCN(C(=O)c2ccc[nH]2)CC1 | 0.009024%
Cc1cccc(-c2noc(CN3CCc4nn(C)c(=O)cc4C3)n2)c1 | -3.74%
CCn1c(C2CCN(C(=O)c3cc(CC(C)C)on3)CC2)nn(C)c1=O | 100.4%
CNS(=O)(=O)c1ccc(CNC(=O)c2cccc(C)n2)cc1 | 84.72%
Cc1cc(C)n(C2CN(Cc3noc(-c4ccccc4)n3)C2)n1 | -5.64%
Cc1sc2ncc(-c3ccnc(NC4CCN(C)CC4)n3)c(=O)n2c1C | 102.6%
Cc1nccn1-c1ccc(CNS(=O)(=O)N2CCCCC2C)cn1 (stereo not given) | 6.496%
Cc1cc(NCC2(O)CCOCC2)nc2ccccc12 | 15.38%
CCc1ncncc1C(=O)Nc1ccc2ccn(CCN(C)C)c2c1 | -10.28%
CC(C)OCCCN1CCCC(c2nc3ccccc3n2C(C)C)C1 (stereo not given) | -14.63%
CCCn1nc(C(=O)N(C)Cc2nnc3n2CCC3)ccc1=O | -34.52%
O=C(NCc1ccccn1)NCC(c1ccco1)N1CCCCC1 (stereo not given) | 12.69%
O=C(NCc1ccc(-n2cncn2)nc1)c1cc[nH]n1 | 86.29%

Compound | Percent Effect
O=c1[nH]nc(CNc2ncc(Br)cn2)[nH]1 | 1.625%
Cc1ccsc1CN(CCCN(C)C)Cc1ccccn1 | 97.01%
COCCN(C)C[C@@H]1CN(C(=O)c2ccc(OC)c(F)c2)C[C@@H]1CO | 94.27%
Cc1nn(C)c(C)c1NC(=O)CCn1ncc2c(C)cccc21 | -5.64%
Cc1n[nH]c(NC(=O)c2ccc(COCC(F)(F)F)cc2)c1C | 90.05%
O=C(O)C(F)(F)F.O=C(O)C(F)(F)F.O=C(c1ccncc1)N1CCCn2c(CN3CCCC3)nnc2C1 | -6.384%
CS(=O)(=O)C1=C(O)C(=O)N(c2ccccc2)C1c1ccccc1 (stereo not given) | 110.5%
CS(=O)(=O)c1ccc(-c2c[nH]c([C@@H]3COCCN3)n2)cc1 | 22.57%
Cc1ccnn1CCC(=O)N1CCCC[C@]2(C)NC(=O)CCC[C@H]12 | 63.73%
CCN(CC)C(CNS(=O)(=O)NCc1ccccc1)c1ccco1 (stereo not given) | -8.171%
COc1ccc(C(=O)N2CCOCC(CO)C2)cc1N1CCOCC1 (stereo not given) | 2.678%
OC(CN(Cc1ccccc1)Cc1ccon1)c1ccco1 (stereo not given) | 27.39%
CC(C)NC(=O)N1CCC2(CC1)Cc1ccccc1CN(C)C2=O | 105%
Cc1nc(CCNC(=O)NCc2ccc(N(C)C)nc2)cs1 | 2.776%
O=C(CS(=O)(=O)c1ccccc1Cl)NC1CCCCNC1=O (stereo not given) | 7.591%
CCNC(=O)C1CCCN(c2cccc(C(F)(F)F)n2)C1 (stereo not given) | 5.494%
Cc1nc(N2CCN(C(=O)C3CC3)CC2)c2c(n1)c(C)nn2C | 1.518%
O=C(O)C(F)(F)F.O=C([C@H]1C[C@H]2OCC[C@H]2N(C(=O)c2ccncc2)C1)N1CCCC1 | -2.024%
Cc1ccn(-c2ccccc2NCc2ncc[nH]2)n1 | -9.69%
CCc1cc(C(=O)N2CCCC2c2nc(C)c(F)c(O)n2)on1 (stereo not given) | -4.896%
CCn1ncc2c1NC(=O)CC2c1cnc(NCc2ccccc2)nc1 (stereo not given) | 4.243%
CC(C)c1nsc(N2CCn3c(nnc3-c3ccccc3)C2)n1 | -7.754%
O=C(O)C(F)(F)F.O=S1(=O)NCC2(CCN(c3ncccn3)CC2)COc2ccccc21 | 7.267%
Cc1cccnc1CN1CCN(C(=O)c2cnn(C(C)C)c2)CC1 | 94.71%
CCS(=O)(=O)N1CCN(C(C)c2ccccc2OC)CC1 (stereo not given) | 10.43%
